TWEAK Fn14 block – inhibitors of TWEAK-Fn14 signaling, primary screen, luciferase reporter cells, uHTS. TWEAK-stimulated Fn14 reporter cells, luciferase luminescence, 8 h. inhibition, % at 10 µM. hit rate 2% among 360,000; in the data active = inhibition above about 50%
HSF1 inhib – HSF1 inhibitors in luciferase reporter cells, primary screen, cell-based, NIH3T3, luminescence | hit rate 0.77% among 300,000 | activity change, negative = inhibition, % at 7.5 µM (by protocol) | NIH3T3-HGL HSE-luciferase, MG132-induced, luminescence 8 h; stronger effect = lower value;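 active = more than half of replicate wells show activity change below -50%, luminescence cut by over half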;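 also: luciferase reports HSF-1 transcriptional activity via heat shock element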
TROY NFkB inh – inhibitors of TROY-driven NF-kB signaling, primary screen, Q293 LMP1-TROYcd cells, NF-kB luciferase, uHTS | Q293 LMP1-TROYcd NF-kB luciferase reporter, 4 h | inhibition, % at 10 µM | hit rate 0.98% among 360,000 | AID 1347056, 2019;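 active = compounds whose plate-normalised and pattern-corrected inhibition of the luciferase reporter signal at the single screening dose is 50% or more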
LMP1 NFkB inh – EBV LMP1-driven NF-kappaB luciferase reporter inhibitors, primary screen, cell-based, luminescence, single point | LMP1-induced NF-kappaB luciferase reporter cells | inhibition, % at 12.5 µM | hit rate 0.69% among 350,000 | AID 504558, 2011; in the data active = inhibition above about 41%
HSF1 activator – HSF-1 activators, primary screen, NIH3T3-HGL cells, MG132 stress, luminescence, single point; NIH3T3-HGL HSF-1 luciferase reporter, 8 h; 100% = twice DMSO control signal; activation, % at 9 µM; hit rate 1.7% among 300,000;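 active = mean replicate activation of at least 50% with a set share of replicates each reaching 50%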
HSP90 refold inh – HSP90 inhibitors, primary screen, cell lysate, luminescence; Heat shock protein HSP 90 (rabbit reticulocyte lysate; luciferase refolding); Rabbit reticulocyte lysate, luciferase refolding luminescence, 3 h; inhibition, % at 5.6 µM; hit rate 0.91% among 290,000; AID 1789, 2009;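 active = inhibition above the screen-wide mean plus 3 SD, computed separately per campaign, cut at about 16% in these data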;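 also: inhibitors lower the luminescence because luciferase stays unfolded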
Each line names hits and unclear results; the compound was inactive in the other large screens. This is a sample that favours compounds with a hit; in the whole collection about 4.7% have one here.

Cn1cc([N+](=O)[O-])c(C(=O)Nc2ccc(Br)cn2)n1	HSF1 activator 53
O=C(NCCN1CCC(n2c(=O)[nH]c3ccccc32)CC1)c1ccccc1C(F)(F)F	none (no result: HSF1 inhib, LMP1 NFkB inh, HSF1 activator, HSP90 refold inh)
CCc1nc2c(OCC(=O)C(C)(C)C)cccn2c1N(C)C(=O)C(C)C	none (no result: HSF1 inhib, LMP1 NFkB inh, HSF1 activator, HSP90 refold inh)
CC(=O)OC1C(=O)N(Cc2ccccc2)C1c1ccc(C)cc1 (stereo not given)	none (no result: HSF1 inhib, HSF1 activator, HSP90 refold inh)
C/C(=N\NC(=O)c1ccc(O)cc1)c1ccc(N2CCOCC2)cc1	none
CN=c1scc(-c2ccccc2F)n1/N=C(\C)c1cccnc1	HSF1 activator 78
O=C(/C=C/c1ccccc1Cl)NCCc1ccccc1	HSF1 activator 55
CSc1nc(N)nc(SCC(=O)C23CC4CC(CC(C4)C2)C3)c1C#N	TWEAK Fn14 block 93, TROY NFkB inh 54, LMP1 NFkB inh 69
COCCCN(Cc1cc(OC)c(OC)c(OC)c1)C(=S)Nc1cccc(SC)c1	none (no result: HSF1 inhib, HSF1 activator, HSP90 refold inh)
COC(=O)c1ccc(COc2cccn3c(N(C)C(=O)CCC4CCCC4)c(C)nc23)cc1	TWEAK Fn14 block 52 (no result: HSF1 inhib, LMP1 NFkB inh, HSF1 activator, HSP90 refold inh)
COC(=O)[C@]1(Sc2ccc(C)cc2)CC(=O)N[C@@H]1c1ccccc1	none (no result: HSF1 inhib, LMP1 NFkB inh, HSF1 activator, HSP90 refold inh)
CCOC(=O)c1cc2c(=O)n3ccccc3nc2n(C(C)C)c1=NC(=O)c1c(-c2c(F)cccc2Cl)noc1C	TWEAK Fn14 block 57
COC(=O)[C@]12CCCCC=C1N(Cc1ccco1)C(=O)[C@H](CC(=O)NCCc1ccccc1OC)C2	none (no result: HSF1 inhib, LMP1 NFkB inh, HSF1 activator, HSP90 refold inh)
CCC1Cc2[nH]c(=S)[nH]c(=O)c2C(c2ccc(Cl)cc2)O1 (stereo not given)	none (no result: HSF1 inhib, LMP1 NFkB inh, HSF1 activator, HSP90 refold inh)
COC(=O)CSc1nnc(-c2ccco2)o1	none
CCCCNC(=O)c1nc(C2CCN(S(=O)(=O)c3cccc(C(F)(F)F)c3)CC2)oc1-c1ccccc1	none (no result: HSF1 inhib, LMP1 NFkB inh, HSF1 activator, HSP90 refold inh)
Cn1c(=NC(=O)c2ccccc2[N+](=O)[O-])sc2cc(S(C)(=O)=O)ccc21	TWEAK Fn14 block 51
COc1ccc(-c2cc(C(=O)Nc3ccccc3O)c3ccccc3n2)cc1OC	HSF1 activator 71
CC(C)(C)C(=O)Cn1ncc(Cl)c(Cl)c1=O	TWEAK Fn14 block 96.5
Cc1ccc(Nc2cc(Cl)nc(N)n2)c([N+](=O)[O-])c1	none (no result: HSF1 inhib, HSF1 activator, HSP90 refold inh)
COc1cccc(CNC(=O)COC(=O)c2ccc(-c3ccc(O)cc3)cc2)c1	none (no result: HSF1 inhib, HSF1 activator, HSP90 refold inh)
Cc1cccc(CN2CCC(C(=O)Nc3cccc(-c4cccc(F)c4)c3)CC2)n1	none
CCOc1ccc(-c2nnc(-c3cccs3)o2)cc1	TWEAK Fn14 block 63
CC(C)c1nnc(NC(=O)CCCC(=O)O)s1	TWEAK Fn14 block 75.8 (no result: TROY NFkB inh)
Cc1cccc2cc(CN(Cc3ccco3)C(c3nnnn3CCc3ccccc3)C(C)C)c(=O)[nH]c12 (stereo not given)	HSF1 activator 198
CCc1nc2ccc(C(=O)N(C)Cc3ccccc3)cn2c1N(C)Cc1ccc(OC)cc1	none (no result: HSF1 inhib, LMP1 NFkB inh, HSF1 activator, HSP90 refold inh)
C=CCN(c1ccccc1)S(=O)(=O)c1cccc(C(=O)Nc2nnc(SCC)s2)c1	TROY NFkB inh 53
C=CCSc1nsc(NC(=O)Nc2ccc(F)cc2)n1	TWEAK Fn14 block 52
CCOC(=O)CNc1c(-c2ccc(O)cc2)nc2ccc(Cl)cn12	HSF1 activator 72
CCOc1ccccc1NC(=O)CSc1nnc(-c2ccncc2)o1	none (no result: HSP90 refold inh)
CC1(C)CC(Cc2ccc(Cl)nc2)N(C(=O)OC(C)(C)C)C1 (stereo not given)	none (no result: HSF1 inhib, HSF1 activator, HSP90 refold inh)
NC1=NS(=O)(=O)NC1c1cccc(F)c1 (stereo not given)	none
O=C(NCc1nnc(SCc2ccc(C(F)(F)F)cc2)n1-c1ccccc1)C12CC3CC(CC(C3)C1)C2	none
CCc1noc(C)c1C(=O)N(CC)CC(=O)NCc1ccc(F)cc1	none (no result: HSF1 inhib, HSF1 activator, HSP90 refold inh)
CCn1nc(C(=O)Nc2nc(-c3ccccn3)cs2)c2ccccc2c1=O	LMP1 NFkB inh 42 (no result: HSF1 inhib, HSF1 activator, HSP90 refold inh)
CC(=NNC(=S)N1CCCC1)c1ccccn1	LMP1 NFkB inh 57 (no result: HSF1 inhib, HSF1 activator, HSP90 refold inh)

Screening results (PubChem)
